# IL-1B inflam inh: blocks inflammasome-driven IL-1 beta release | THP-1 LPS/ATP IL-1B secretion, AlphaLISA, 16 h; stronger effect = lower value | activity change, % at 57.5 µM | actives 4.7% (n = 360,000); in the data active = activity change below about -50%; inconclusive = mostly about -30% to -49%
#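 Secreted IL-1B measured by AlphaLISA bead assay after 16 h compound exposure of THP-1 cells; compounds (final up to 57.5 uM) added 1 h before LPS (250 ng/mL) and ATP (1.25 mM) stimulation; lower signal means less secretion.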
# KB-V1 MDR tox: KB-V1 MDR subline cytotoxicity | KB-V1 MDR cells viability, CellTiter-Glo, 72 h | Potency, µM (titrated, usually from 46.1 µM), most hits filed as cytotoxic | actives 3.4% (n = 400,000) | AID 1347076; also: potency is read from the fitted curve at half-maximal effect; nearly all actives have a fitted effect of over 60% in size
#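 Luminescent ATP read-out (CellTiter-Glo, 10 min) measures survival of drug-selected KB-V1 MDR cells after 72 h, 37 degrees C compound exposure. Medium: phenol-red-free DMEM, 10% FBS. Values from fitted concentration-response curves.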
# HT1080-NT tox: kills 2HG-producing HT-1080-NT fibrosarcoma cells. HT-1080-NT fibrosarcoma viability, CellTiter-Glo ATP luminescence, 48 h. AID 686970. Potency, µM (series often up to 46.1 µM), inactives show at the top dose activity, negative = less viability, usual class: cytotoxic. actives 1.6% (n = 360,000);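 also: NT is the 2HG producing partner of a matched IDH1 knockdown line; potency is read from the fitted curve at half-maximal effect; 0% = DMSO-treated cells and -100% = media-only wells without cells; nearly all actives have a fitted effect of over 55% in size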
#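 A 48-hour cytotoxicity screen used HT-1080-NT cells plated 2 hours before compound delivery. ATP-based CellTiter-Glo luminescence measured viability, normalized to DMSO and no-cell controls.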
# HT1080 IDH1KD tx: kills HT-1080 cells with IDH1 knockdown; AID 686971; HT-1080 IDH1 knockdown viability, ATP luminescence, 48 h; Potency, µM (highest dose often 46.1 µM), for the others: at the top dose activity, negative = toxicity, actives largely listed as cytotoxic; actives 2% (n = 360,000);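 also: potency is read from the fitted curve at half-maximal effect; 0% = DMSO wells and -100% = cell-free medium wells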
#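 % activity derives from luminescence (CellTiter-Glo), normalised to DMSO and no-cell wells. HT-1080-IDH1KD cells, 750/well, had 48 h compound exposure at 37 °C.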
# KB-3-1 cytotox: kills parental KB-3-1 adenocarcinoma cells; KB-3-1 viability, CellTiter-Glo ATP luminescence, 72 h; Potency, µM (doses to about 46.1 µM), usual class: cytotoxic; actives 1.4% (n = 400,000); AID 1347075; also: potency is read from the fitted curve at half-maximal effect; nearly all actives have a fitted effect of over 60% in size
#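 Viability of parental KB-3-1 cells, measured by CellTiter-Glo luminescence, followed a 72 h incubation at 37 °C with pinned compounds in phenol-red-free DMEM containing 10% FBS.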
# Active calls of the source: *; i = inactive; ? = inconclusive; . = not tested or not shown; ! = a repeat was not active; [ ] = dose if it differs, or a comment. This is a sample that favours compounds with a hit; in the whole collection about 8.8% have one here. Unless noted, calls follow the shape of the dose curve; as a rule, active = well fitted curve in the direction sought with a large enough effect; inconclusive = small, poorly fitted or top-dose-only effect, or another doubt; inactive = no such curve, though single readings can be large; an effect the other way counts as inactive or inconclusive. Unless noted, % is scaled to controls: 0 for no effect and ±100 for the full control effect.
SMILES,IL-1B inflam inh,KB-V1 MDR tox,HT1080-NT tox,HT1080 IDH1KD tx,KB-3-1 cytotox
Cc1ccccc1NC(=S)NCCc1ccccc1,-4.0,16.4µM*,5.9%,0.1%,i
O=C(Nc1ccc(Cl)cc1)c1nc[nH]c1C(=O)NCc1ccccc1,-11.4,16.4µM*,?,-21.1%,?
N#Cc1ccc2[nH]cc(C3c4cc(F)ccc4C=C(c4ccsc4)N3c3ccc(C#CCCO)cc3)c2c1 (stereo not drawn),?,?,?,14.6µM*,?
CCOC(=O)c1c(-c2ccccc2Cl)csc1NC(=O)CSc1nc(C)cc(=O)[nH]1,0.0,?,-3.8%,0.6%,i
CC1(C)CC2CC(C)(CN2C(=O)c2cc(-c3ccc(O)cc3)on2)C1 (stereo not drawn),-61.6*,i,?,?,i
COc1ccc(NC(=O)/C(C#N)=C/c2ccc(Sc3nncn3C)c([N+](=O)[O-])c2)cc1,?,i,?,?,?
Cc1cc(C(=O)COC(=O)c2ccc[nH]c2=O)c(C)n1-c1ccc(Br)cc1,25.7,i,-0.8%,-21.7%,i
CN(C)CCCNS(=O)(=O)c1ccc(N2CCN(Cc3ccc4c(c3)OCO4)CC2)c([N+](=O)[O-])c1,-69.9*,i,?,?,i
COc1cccc2c(SCC(=O)N/N=C/c3ccccc3)cc(C)nc12,0.0,?,-0.8%,-7.7%,i
COCCNc1nc(NCc2ccc(NC(C)=O)cc2)c2sc(-c3ccccc3)cc2n1,0.0,?,9.2µM*,?,?
Cc1ccc(NC(=O)c2ccc(C)c(S(=O)(=O)N3CCCCCC3)c2)cc1,.,20.6µM*,.,.,?
CCc1cccc(OCC(=O)Nc2ccc(C)c(S(=O)(=O)N3CCCCCC3)c2)c1,?,i,-20.9%,-11.8%,i
Cc1cc(C)c(Cn2c(=O)n(CCCCC(=O)NCc3ccccc3Cl)c(=O)c3ccccc32)c(C)c1,.,i,.,.,i
COc1ccc(-c2csc(C(C#N)=C(O)CSc3nccn3C)n2)cc1OC,2.4,i,-6.2%,0.3%,?
CCOC(=O)COc1ccc2nsnc2c1,9.1,?,13.2%,3.8%,i
C=CCN1C(c2ccc(Br)cc2)=CS/C1=C(/C#N)c1nnc(N2CCOCC2)n1-c1ccccc1,-10.0,?,-11.9%,-13.3%,i
CCCOc1ccc(-c2nnn(CC(=O)Nc3cccc(C(=O)OC)c3)n2)cc1,27.9,13µM*,8.9%,5.5%,i
O=C(NC1CCCCCC1)c1c(O)nc2sccn2c1=O,20.4,14.6µM*,-10.0%,?,?
O=C1/C(=C/c2ccncc2)SC(=S)N1Cc1ccccc1,-81.7*,?,23.1µM*,18.4µM*,?
O=C(c1ccc(Cl)cc1)C1CCCN(Cc2cnn(-c3ccccc3)c2)C1 (stereo not drawn),-98.2*,?,?,?,i
CC(=O)OC1(C)C=Cc2ccccc2C1=NS(=O)(=O)c1ccccc1 (stereo not drawn),33.9,i,-3.3%,-9.6%,i
CN1CCN(c2ccc(-c3cccc(NC(=O)COc4ccc(Cl)cc4Cl)c3)nn2)CC1,-19.4,i,?,-26.3%,i
O=C1[C@H](Cc2ccccc2)NCCCC[C@H](c2ccc(Cl)cc2)N1Cc1ccccc1,-14.4,?,?,?,?
CC1(C)C2(C#N)C(=O)NC(=O)C12C#N (stereo not drawn),-4.3,i,2.6%,12.3%,i
CCN(CC)c1cc(C)c2cc(NC(=O)c3ccccc3F)ccc2n1,-56.7*,i,-10.6%,-23.0%,?
SMILES,IL-1B inflam inh,KB-V1 MDR tox,HT1080-NT tox,HT1080 IDH1KD tx,KB-3-1 cytotox
COc1ccc(C)c2sc(N(CCN(C)C)C(=O)c3ccc4ccccc4c3)nc12,-54.5*,i,?,-22.9%,i
COC(=O)Cn1cnc2c(nnn2-c2ccc(F)cc2)c1=O,-3.9,i,20.2%,7.7%,i
COc1cccc(/C=C2/C(=O)NN(c3ccc(F)cc3)C2=O)c1,-22.2,i,-27.7%,-28.6%,i
N#Cc1c(N2CCOCC2)nsc1-c1ccccc1,-14.8,?,-1.7%,2.9%,10.3µM*
CC(C)CC(=O)Nc1nnc(SCC(=O)Nc2nccs2)s1,-9.3,i,2.9%,-1.3%,i
O=C(NC(NC(=S)Nc1ccccc1)C(Cl)(Cl)Cl)c1cccc(Cl)c1 (stereo not drawn),-94.5*,?,?,?,?
CC(C)Cc1ccc(-c2cc3nc(NCCc4ccc(S(N)(=O)=O)cc4)ccn3n2)cc1,31.3,i,?,23.1µM*,i
C=C1C(=O)[C@]23C[C@H]1CC[C@H]2[C@]1(C)[C@@H](O)CC[C@@](C)(C(=O)O)[C@H]1C[C@@H]3O,-75.2*,i,?,?,i
CC(C)(C)n1nnnc1C(c1cccc(C(F)(F)F)c1)N1CCC(O)CC1 (stereo not drawn),5.7,i,12.1%,-5.2%,0.0046µM*
Cc1cccc(C)c1NC(=O)c1cc(S(=O)(=O)N2CCCc3ccccc32)ccc1F,.,i,.,.,i
COc1ccc(Cl)cc1NC(=O)CN(C)C(=O)c1ccc(N2CCCCC2)c([N+](=O)[O-])c1,-14.2,?,-13.3%,-16.6%,14.6µM*
CCc1nc2ccc(C(=O)NCCCN(C)C)cn2c1N(C)CCCc1ccccc1,-21.9,i,18.4µM*,23.1µM*,i
NNC(=O)c1oc2ccccc2c1-n1cccc1,71.1,i,4.61µM*,4.11µM*,i
Cc1cccc(-c2nnc3sc(-c4ccccc4)nn23)c1,-6.0,i,25.4%,28.6%,i
CC(=O)c1ccccc1S(=O)(=O)N1CCN(c2nc(-c3cccs3)nc3ccccc23)CC1,.,.,0.9%,0.1%,.
COc1cccc(C(=O)Nc2ccc(Oc3cccc(C(F)(F)F)c3)nc2)c1,-79.6*,?,?,?,?
CCOc1ccccc1CN1CCC(CO)(CCOc2ccccc2)CC1,-73.3*,i,-15.2%,-24.8%,i
CCCCc1ccc(NC(=O)CC(C)(C)C)cc1,-76.3*,i,?,-28.9%,?
C=C(C)c1cccc(C(C)(C)NC(=O)N2CCC(C)CC2)c1,?,18.4µM*,-1.3%,6.2%,i
O=C(CCC1CCCCC1)Nc1ccc(C(=O)c2ccncc2)cc1,-92.2*,i,-3.5%,-0.3%,i
CN(c1ccccc1)S(=O)(=O)c1ccc(Cl)c(C(=O)OCC(=O)c2c(N)n(C)c(=O)n(C)c2=O)c1,16.3,?,-16.4%,-12.9%,i
COC(=O)C(C)N1CCC(=O)c2ccccc2S1(=O)=O (stereo not drawn),21.3,i,4.3%,3.1%,i
COc1cccc(-c2cnc3c(NC=O)cc(-c4ccc(OC)cc4OC)cn23)c1,46.7,?,?,?,0.206µM*
Cc1cc(SCn2nnc3ccccc3c2=O)nc2ccccc12,43.7,16.4µM*,-2.1%,-1.8%,i

# Assay outcomes as filed in PubChem.
